Activity calls are given as the source filed them.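 Rule for the calls, unless noted: active = NADPH fluorescence slope more negative than the mean of all samples by about 3 SD, 99.7% confidence; inactive = the rest.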

Experimental findings from PubChem BioAssay are described below.

Test [1] is described as follows: inhibitors of TNFa-induced NFkB p65 translocation, primary screen, imaging, HUVEC, MLSMR starter and 10KST1 sets (AID 438;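 active = inhibition above 20% together with a positive visual image hit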;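 note: compound added about 3h40 before a 20 min TNFalpha stimulation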;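 for inhibition: signal is the nuclear over cytoplasmic p65 intensity ratio per well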). The conditions noted are these: HUVEC TNFa-induced p65 nuclear translocation; cell count: measured here: nuclei count (cytotoxicity indicator), at 2.08 µM; inhibition: at 2 µM, stronger effect = higher value, 0% TNFa-plus-vehicle, 100% no-TNFa wells.
Test [2] in a line: reduction of polyQ htt aggregates in cells – imaging, exon1htt(103Q)mCFP cells, high-content imaging, primary screen (AID 483;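 active = visual image review flags a hit and inhibition of aggregation exceeds 20%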;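 note: compound exposure lasted 3 days before fixation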;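 for nuclei count: percent of the per-plate median nuclei count of sample wells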). The conditions noted are these: exon1htt(103Q)mCFP cell line, aggregate imaging, at 2 µM; inhibition of aggregation: stronger effect = higher value; nuclei count: measured here: cell count, toxicity.
A short description of test [3]: endothelial E-selectin expression blockers – imaging, HUVEC, immunofluorescence, MLSMR starter and 10KST1 sets, primary screen (AID 487;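 active = visually confirmed hit in the image check and inhibition above 20%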;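 for inhibition: signal is fraction of cell area covered by stained E-selectin grains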;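 for nuclei count: 100% = median nuclei count of all wells on the same plate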). The conditions noted are these: HUVEC TNFalpha-induced E-selectin immunofluorescence imaging, at 2 µM; inhibition: stronger effect = higher value; nuclei count: measured here: cell number, toxicity.
The target of test [4] is Voltage-gated potassium channel subunit beta-2 (Rattus norvegicus) (UniProt P62483). The test can be described thus: inhibitors of rat Kvbeta2 reductase activity – biochemical, NADPH fluorescence, primary screen (AID 622;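 active = fluorescence slope higher than the sample average by over 3 SD, cut at about -0.22 in these data, passing the limit was not always enough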;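 note: slope of raw intensity against log time taken from 70 to 1610 s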). The conditions noted are these: recombinant KvBeta, 4-cyanobenzaldehyde reduction, at 10 µM, stronger effect = higher value.
Voltage-gated potassium channel subunit beta-2 (Rattus norvegicus), sequence (P62483 whole entry, looked up): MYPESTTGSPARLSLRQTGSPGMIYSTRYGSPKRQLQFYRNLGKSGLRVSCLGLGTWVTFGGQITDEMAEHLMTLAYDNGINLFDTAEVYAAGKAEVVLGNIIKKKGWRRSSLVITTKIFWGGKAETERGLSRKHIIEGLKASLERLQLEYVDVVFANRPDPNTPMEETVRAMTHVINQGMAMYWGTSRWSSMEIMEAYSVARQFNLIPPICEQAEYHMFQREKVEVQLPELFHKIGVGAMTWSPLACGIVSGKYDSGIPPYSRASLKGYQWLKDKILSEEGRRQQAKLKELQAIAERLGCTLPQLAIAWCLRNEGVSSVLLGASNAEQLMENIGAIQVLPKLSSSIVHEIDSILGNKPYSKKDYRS
The target is the same in test [5]. Briefly: enhancers of rat Kvbeta2 NADPH turnover – biochemical, NADPH fluorescence, primary screen (AID 623).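 Note: fluorescence intensity change per second fitted from 20 to 320 s.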 The conditions noted are these: Recombinant KvBeta, NADPH fluorescence decrease slope, 10 min; at 10 µM; stronger effect = lower value.
In test [6] the target is Alpha-2C adrenergic receptor (Homo sapiens) (UniProt P18825). Briefly: compounds altering alpha2C-coupled GIRK flux – cell-based, HEK293 alpha2C/GIRK1/2, thallium flux, primary screen (AID 624;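 active = fluorescence slope after compound addition differing from the mean of all screened samples at 99.7% confidence, in either direction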;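 note: slope of fluorescence ratio to pre-addition baseline per second over 15 to 24 s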). The conditions noted are these: thallium flux BTC fluorescence, at 10 µM, actives lie on both sides.
Alpha-2C adrenergic receptor (Homo sapiens), sequence (P18825 whole entry, looked up): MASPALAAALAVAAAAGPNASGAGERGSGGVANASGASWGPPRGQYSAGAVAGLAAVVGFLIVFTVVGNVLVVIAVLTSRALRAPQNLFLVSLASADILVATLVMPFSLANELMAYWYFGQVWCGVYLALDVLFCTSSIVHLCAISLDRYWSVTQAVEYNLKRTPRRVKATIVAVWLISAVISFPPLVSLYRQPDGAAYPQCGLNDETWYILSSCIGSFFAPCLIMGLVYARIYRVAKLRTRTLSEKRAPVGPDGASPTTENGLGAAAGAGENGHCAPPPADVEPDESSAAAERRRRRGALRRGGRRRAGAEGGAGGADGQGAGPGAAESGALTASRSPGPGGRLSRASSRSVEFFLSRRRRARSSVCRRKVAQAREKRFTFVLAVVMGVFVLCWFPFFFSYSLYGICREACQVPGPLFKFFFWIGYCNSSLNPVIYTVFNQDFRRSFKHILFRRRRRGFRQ
A short description of test [7]: blockers of RIG-like receptor reporter activation – cell-based, Sendai virus stimulus, luciferase, 10K MLSCN set, TLR/RLR signaling modifier project, primary screen (AID 602276;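 active = inhibition at or above 50% at 10 µM; inactive = inhibition below 50%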;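 note: firefly luciferase from ISG56 promoter only with Renilla not read in this screen; 0% = Sendai virus plus DMSO and 100% = medium plus DMSO without virus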). The conditions noted are these: HEK293 RL24 IRF3 luciferase reporter, at 10 µM, stronger effect = higher value. Background: A reporter such as luciferase makes a cellular process visible.
A short description of test [8]: TLR3 IRF3 reporter activation blockers – cell-based, poly I:C stimulus, luciferase, 10K MLSCN set, primary screen (AID 602277;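 active = inhibition of the reporter signal at or above 50%; inactive = inhibition below 50%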). The conditions noted are these: HEK293-TLR3 RL24 IRF3 luciferase reporter, at 10 µM, stronger effect = higher value.

One may read the inhibition as the change of the read-out against control, counted positive when it falls. Regarding `CCN(CC)C(=O)CSc1nnc([C@@H](N)Cc2ccccc2)o1`, the cell count in test [1] came to 673. For the same compound, the inhibition in test [1] was 1.7% (inactive); in test [3], -0.8% (inactive); in test [7] it was 15.4% (inactive); in test [8], 22% (inactive). Besides, the inhibition of aggregation in test [2] is -2.7% (inactive). Besides, the nuclei count in test [2] stood at 84.3%; in test [3], 96%. Also, the fluorescence slope in test [4] is -0.499 (inactive). For the same compound, the NADPH fluorescence slope in test [5] is 1.4e-05 (inactive). Further, the slope in test [6] was 0.00547 (inactive).

Regarding `CCC(C)(C)n1nnnc1C(c1cc2cc(C)ccc2[nH]c1=O)N1CCCC1` (stereo not given), in test [1], the cell count turned out to be 353. Further, the inhibition in test [1] is 4.2% (inactive); in test [3], -273% (inactive); in test [7], 13.6% (inactive); in test [8] it was 28.7% (inactive). Further, the inhibition of aggregation in test [2] is -27.7% (inactive). Further, the nuclei count in test [2] was determined as 103%; in test [3] it was 110%. For the same compound, the fluorescence slope in test [4] is -0.43 (inactive). For the same compound, the NADPH fluorescence slope in test [5] was 2.7e-05 (inactive). Besides, the slope in test [6] is 0.00689 (inactive).

In the case of `O=C(OCC(=O)c1ccc[nH]1)c1ccc(S(=O)(=O)N2CCCCC2)cc1`, the cell count in test [1] came out at 314. The inhibition in test [1] was 22.9% (inactive); in test [3], -31.1% (inactive); in test [7] it was 2.97% (inactive); in test [8] it was 29.4% (inactive). Besides, the inhibition of aggregation in test [2] was 1.5% (inactive). For the same compound, the nuclei count came to 96.8% in test [2] and 98% in test [3]. In addition, the fluorescence slope in test [4] was -0.444 (inactive). The NADPH fluorescence slope in test [5] is -4.5e-05 (inactive). Further, the slope in test [6] is 0.00419 (inactive).

For `CCOC(=O)c1c(NC(=O)Cn2c(=O)oc3ccccc32)oc(C)c1C(C)=O`, the cell count in test [1] was determined as 365. Besides, the inhibition was -5.4% (inactive) in test [1], 1.9% (inactive) in test [3], 5.7% (inactive) in test [7] and 11.9% (inactive) in test [8]. Besides, the inhibition of aggregation in test [2] is -18.8% (inactive). Moreover, the nuclei count in test [2] amounted to 74.1%; in test [3], 119%. The fluorescence slope in test [4] is -0.484 (inactive). In test [5], the NADPH fluorescence slope is 1.5e-05 (inactive). The slope in test [6] was 0.00454 (inactive).

Turning to `CCc1nnc(-n2nc(C)cc2-c2ccccc2)n1N`, the cell count in test [1] amounted to 648. Besides, the inhibition is -2.4% (inactive) in test [1], -20.7% (inactive) in test [3], 15.3% (inactive) in test [7] and 22.1% (inactive) in test [8]. Also, in test [2], the inhibition of aggregation is 0.6% (inactive). For the same compound, the figures for the nuclei count in test [2] and in test [3] were 104% and 109%, respectively. Also, the fluorescence slope in test [4] is -0.551 (inactive). The NADPH fluorescence slope in test [5] is 2.6e-05 (inactive). Moreover, the slope in test [6] is 0.00642 (inactive).

Regarding `CCOc1cc(C(=O)N(C)Cc2cc3ccccc3[nH]c2=O)cc(OCC)c1OCC`, the cell count in test [1] was 376. Besides, the inhibition is 0.6% (inactive) in test [1], -205% (inactive) in test [3], 11.9% (inactive) in test [7] and 18.9% (inactive) in test [8]. Moreover, in test [2], the inhibition of aggregation is 22.5% (inactive). Besides, the nuclei count came to 87.4% in test [2] and 196% in test [3]. Besides, in test [4], the fluorescence slope was -0.325 (inactive). The NADPH fluorescence slope in test [5] is -5e-05 (inactive). Also, the slope in test [6] was 0.00465 (inactive).

For `C=CCc1cccc2cc(C(=O)NCc3cccnc3)c(=O)oc12`, the cell count in test [1] was 329. In addition, the inhibition in test [1] is 3.5% (inactive); in test [3] it was 4.6% (inactive); in test [7] it was -3.91% (inactive); in test [8] it was 20.3% (inactive). The inhibition of aggregation in test [2] is -4.3% (inactive). Also, the nuclei count in test [2] turned out to be 101%; in test [3], 117%. Besides, the fluorescence slope in test [4] is -0.437 (inactive). Besides, the NADPH fluorescence slope in test [5] was 1.5e-05 (inactive). The slope in test [6] was 0.00312 (inactive).

With `Cc1nc(C)c(C(=O)C2=C(O)C(=O)N(CCCn3ccnc3)C2c2ccccc2)s1` (stereo not given), the cell count in test [1] stood at 481. In addition, the inhibition in test [1] is 4% (inactive); in test [3], 39.5% (inactive); in test [7], -7.2% (inactive); in test [8], -4.54% (inactive). In test [2], the inhibition of aggregation was 11.4% (inactive). Besides, the nuclei count came to 89% in test [2] and 88.2% in test [3]. The fluorescence slope in test [4] was -0.394 (inactive). The NADPH fluorescence slope in test [5] was 1.3e-05 (inactive). The slope in test [6] was 0.00668 (inactive).

With `Cc1cc(C)cc(N(CC(=O)NC2CCC(C)CC2)S(=O)(=O)c2c(C)noc2C)c1` (stereo not given), the cell count in test [1] stood at 753. The inhibition in test [1] was -6.3% (inactive); in test [3] it was -27.2% (inactive); in test [7], 7.51% (inactive); in test [8], 32.5% (inactive). In addition, the inhibition of aggregation in test [2] is 12.1% (inactive). The nuclei count worked out at 114% in test [2] and 115% in test [3]. In test [4], the fluorescence slope is -0.622 (inactive). The NADPH fluorescence slope in test [5] is -3e-05 (inactive). The slope in test [6] was 0.00687 (inactive).

Turning to `O=C(Nc1nc(-c2cccs2)cs1)c1cccc(S(=O)(=O)N2CCCCC2)c1`, the cell count in test [1] turned out to be 503. The inhibition was 0% (inactive) in test [1], -108% (inactive) in test [3], 6.17% (inactive) in test [7] and -7.26% (inactive) in test [8]. Moreover, in test [2], the inhibition of aggregation is -5.4% (inactive). The results for the nuclei count in test [2] and in test [3] were 110% and 124%, respectively. In addition, the fluorescence slope in test [4] is -0.479 (inactive). In test [5], the NADPH fluorescence slope was -2.5e-05 (inactive). The slope in test [6] was 0.00684 (inactive).
